Most compounds without a hit are left out; they make up all but 9% or so of the library.
HP1b chromo inh: blocks HP1-beta chromodomain binding to methylated histone tails. P83916. Potency, µM (top dose mostly 114 µM), inactives show at the top dose activity change, negative = inhibition, usual class: inhibitors. AlphaScreen HP1-beta / biotin-H3K9me3 peptide binding. hit rate 0.56% among 390,000; note: nearly all actives have a fitted effect of over 70% in size
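HP1-beta protein (50 nM final) preincubated 30 min at room temperature with biotinylated H3(1-18)K9me3 peptide (50 nM) in PBS pH 7.4, 0.01% Tween-20, then compound added for 30 min. AlphaScreen streptavidin donor/nickel chelate acceptor beads (10 ug/mL final), 30 min dark, luminescence read.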
PLK1 PBD block: PLK1 (human) polo-box domain binding inhibition; P53350; Plk1 PBD binding of FITC phosphopeptide, fluorescence polarization; Potency, µM, for inactives: max response, negative = inhibition, hits mostly inhibitors; hit rate 2.8% among 360,000; note: series mostly up to about 57 µM; % is set by controls: 0 for no effect and ±100 for the full control effect; nearly all actives have a fitted effect of over 65% in size
Target sequence (P53350 whole entry, looked up, the tested form may be a part): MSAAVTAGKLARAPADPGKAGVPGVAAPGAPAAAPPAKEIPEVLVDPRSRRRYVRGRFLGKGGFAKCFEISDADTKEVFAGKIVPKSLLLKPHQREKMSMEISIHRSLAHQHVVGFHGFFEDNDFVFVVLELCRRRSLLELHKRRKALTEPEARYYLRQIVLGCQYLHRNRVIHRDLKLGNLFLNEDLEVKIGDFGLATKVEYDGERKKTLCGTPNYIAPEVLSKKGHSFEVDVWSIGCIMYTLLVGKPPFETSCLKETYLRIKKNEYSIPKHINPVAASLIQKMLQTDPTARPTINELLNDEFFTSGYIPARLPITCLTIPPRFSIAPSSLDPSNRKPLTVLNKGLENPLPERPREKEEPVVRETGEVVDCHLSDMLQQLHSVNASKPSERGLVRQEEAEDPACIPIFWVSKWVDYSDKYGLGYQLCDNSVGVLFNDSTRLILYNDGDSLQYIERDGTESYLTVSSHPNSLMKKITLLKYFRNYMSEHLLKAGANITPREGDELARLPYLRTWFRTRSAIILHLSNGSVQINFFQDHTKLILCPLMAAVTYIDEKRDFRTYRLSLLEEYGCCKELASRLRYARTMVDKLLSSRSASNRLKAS
BAZ2B block: blocks human BAZ2B; Q9UIF8; AlphaScreen BAZ2B-H3K14Ac peptide displacement; Potency, µM (titrated, usually from 114 µM), for the others: at the highest dose activity change, negative = inhibition, usual class: inhibitors; hit rate 4.4% among 360,000; note: % is set by controls: 0 for no effect and ±100 for the full control effect; nearly all actives have a fitted effect of over 60% in size
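AlphaScreen luminescence quantifies BAZ2B engagement of H3K14Ac peptide; the protein and biotinylated peptide are both at 50 nM final, buffer PBS pH 7.4 with 0.01% Tween-20, all steps at room temperature.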
12-LOX inh: ALOX12 (human) lipoxygenase inhibition. P18054. purified 12hLO, xylenol orange hydroperoxide absorbance. Potency, µM (series often up to 108 µM), for inactives: at the highest dose activity change, negative = inhibition, hits mostly inhibitors. hit rate 1.1% among 580,000. AID 1671190; note: % is set by controls: 0 for no effect and ±100 for the full control effect
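Purified human 12hLO at 150 nM in 25 mM Hepes, 0.01% Triton X-100, pH 7.0, preincubated 15 min at room temperature with compound. Reaction started with 40 uM arachidonic acid, 30 min at room temperature. Hydroperoxide measured by Fe-xylenol orange, 573/405 nm absorbance ratio.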
JMJD2A Tudor: blocks the human JMJD2A Tudor domain. Potency, µM (titrated, usually from 114 µM), for inactives: top-dose activity change, negative = inhibition, actives largely listed as inhibitors. AlphaScreen JMJD2A-Tudor / H3K4me3 peptide binding. AID 504339. O75164. hit rate 4.4% among 390,000; note: % is set by controls: 0 for no effect and ±100 for the full control effect; nearly all actives have a fitted effect of over 50% in size
G9a inh: G9a (human) methyltransferase inhibition; Q96KQ7; G9a H3K9 monomethylation, AlphaScreen, 2 h; Potency, µM (doses to about 102 µM), for inactives: top-dose activity, negative = inhibition, actives largely listed as inhibitors; hit rate 8.8% among 350,000; AID 504332; note: % is set by controls: 0 for no effect and ±100 for the full control effect; nearly all actives have a fitted effect of over 75% in size
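Enzyme 20 nM + cpd, 15 min RT; add b-H3K9 pep 500 nM / SAM 20 uM; 2 h RT; anti-H3K9me1 Ab 0.5 ug/mL + SA donor / anti-rabbit acceptor beads 20 ug/mL each, 10 min; AlphaScreen read.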
Numbers without * were called inactive; ? = inconclusive; / = no result shown; [ ] = another dose, or the depositor's remark. Calls come from the whole dose curve; as a rule, active = well fitted curve in the direction sought with a large enough effect; inconclusive = small, poorly fitted or top-dose-only effect, or another doubt; inactive = no such curve, though single readings can be large; an effect the other way counts as inactive or inconclusive. Potency is the fitted concentration of half-maximal effect.

SMILES	HP1b chromo inh	PLK1 PBD block	BAZ2B block	12-LOX inh	JMJD2A Tudor	G9a inh
COc1ccc(C)cc1NC(=O)c1cccc(C(=O)Nc2cc(C)ccc2OC)c1	55%	3%	6%	0%	0%	5%[0.501 µM]
O=C(O)c1cccc(-c2ccc(/C=N/NC(=O)C3COc4ccccc4O3)o2)c1 (centres undefined)	8%	-25%	?	3%	-16%	40µM*
CCN(CC)CCN1C(=O)C(=O)/C(=C(/O)c2ccc(OCC(C)C)cc2)C1c1ccncc1 (centres undefined)	/	/	-32%	0%	/	?
O=c1c(Cl)c(N2CCN(Cc3nnc(-c4ccccc4)o3)CC2)cnn1-c1ccccc1	/	/	/	-3%	/	/
Cn1c(=O)c2cc(S(=O)(=O)NC(C(=O)Nc3cccnc3)c3ccccc3)ccc2n(C)c1=O (centres undefined)	43%	?	8%	-28%	-12%	8.9µM*
CNc1ccc(/C=C/C(=O)c2cccc3ccccc23)cc1[N+](=O)[O-]	16µM*	2%	7.1µM*	-24%	8.9µM*	10µM*
COc1ccccc1NC(=S)NCc1ccc2c(c1)cc(C)n2C	?	-6%	25µM*	?	50µM*	?
NC(=O)c1cccc2[nH]c(-c3ccc([C@H]4CCCN4)cc3F)nc12	/	/	/	-3%[57.4 µM]	/	/
Cc1ccc(S(=O)(=O)NCCC(=O)OCC(=O)N(Cc2ccccc2)C(C)(C)C)cc1C	28%	0%	-4%	1%	-18%	-26%[12.7 µM]
C=CCOc1cccc(C2/C(=C(\O)c3ccc4c(c3)OCCO4)C(=O)C(=O)N2Cc2cccnc2)c1 (centres undefined)	-2%	-9%	50µM*	-2%	?	/
C=CCn1c(O)c(N=NC(=S)Nc2ccccc2F)c2ccccc21	?	4%	?	-24%	10µM*	11µM*
Cc1nc(NCCOc2ccccc2)sc1C(=O)Nc1ccccc1	25%	-4%	-26%	?	-19%	45µM*
COc1cc(-c2noc(C)c2C#Cc2ccsc2)cc(OC)c1OC	75%	-18%	0%	-17%	33%	/
COc1ccc(N2CCN(C(CNS(=O)(=O)c3cccs3)c3cccnc3)CC2)cc1 (centres undefined)	-15%	-11%	?	/	?	89µM*
COc1ccc(N2CCN(S(=O)(=O)c3ccc(-c4ccno4)cc3OC)CC2)cc1	-6%	/	22µM*	-26%	?	10µM*
COc1ccc(C(=O)N2CCCN(c3cc(-c4ccc(F)cc4)[nH]n3)CC2)cc1OC	/	/	/	35%	/	/
CCN(CC)c1ccc(NC(=O)c2ccc(Br)o2)c(C)c1	?	-1%	40µM*	?	56µM*	?
CC1CN(S(=O)(=O)c2ccc(C(=O)N(CCCN(C)C)c3nc4cc5c(cc4s3)OCCO5)cc2)CC(C)O1 (centres undefined)	4%	-11%	-5%	2%	-36%	50µM*
Cc1nc(C(=O)NNC(=O)c2ccccc2)c(C(F)(F)F)o1	55%	-9%	-33%	0%	?	4.5µM*
CCOC(=O)C1=C(C)N(C)C(C)=C(C(=O)OCC)C1c1ccc(Cl)cc1	80%	2%	15%	-19%	47%	8%[59 µM]
CCCCn1c(CCC)nc([N+](=O)[O-])c1Sc1ccc(Cl)cn1	4%	-22%	-20%	-14%	-22%	14µM*
COc1cccc(/C=C/C(=C2/C(=O)N(c3ccccc3)N=C2C)c2ccc(Br)cc2)c1OC	-21%	-10%	1.3µM*	/	-31%	?
CCNS(=O)(=O)c1ccc(NC(=O)Cn2cc([N+](=O)[O-])cn2)cc1	-5%	?	-13%	11%	-6%[11.4 µM]	-10%
CCn1c2ccccc2c2cc(CN3CCN(Cc4ccccc4Cl)CC3)ccc21	?	/	50µM*	?	7.1µM*	3.5µM*
O=S(=O)(N/N=C1/CC(c2ccccc2)Oc2ccccc21)c1ccccc1 (centres undefined)	6%	-5%	/	-7%	-21%	/
CCOC(=O)C1=C(C)C(c2cccc(Oc3ccccc3)c2)NC(=S)N1 (centres undefined)	-2%	-18%	?	40µM*	-16%	4%[59 µM]
CS(=O)(=O)C1=NN2C(=N)/C(=C\c3ccc(OC(=O)c4ccco4)cc3)C(=O)N=C2S1	26%	?	50µM*	-25%	-11%	45µM*
